Data as given in PubChem BioAssay (EPA / NIEHS).
Results filed as inconclusive are left out. Active and inactive are the calls of the source. Rule for the calls, unless noted: active = hit-call score of the fitted dose curve at least 0.9, where 1 is the maximum; inconclusive = response in the unintended direction; inactive = score below 0.9.

Read-out: Intercellular Adhesion Molecule 1 (ICAM1), ICAM1 (gene 3383)
Assay: BSK_3C_ICAM1: BioMAP Diversity Plus: 3C Assay for Intercellular Adhesion Molecule 1 (ICAM1) Biomarker Activity (AID 2283003; active = hit-call score of the fitted dose curve at least 0.9, where 1 is the maximum; inactive = score below 0.9)
Conditions: primary human endothelial cells (HUVEC); actives raise or lower the signal
How it was run: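 Human vascular endothelial primary cells, 3C conditions, 24 h treatment. ICAM-1 by ELISA.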

outcome, inactive:
Clc1cc(Cl)c(-c2c(Cl)c(Cl)cc(Cl)c2Cl)cc1Cl

Target: human Retinoic Acid Receptor beta (RARb), RARB (gene 5915) (UniProt P10826)
Sequence (P10826 whole entry, looked up): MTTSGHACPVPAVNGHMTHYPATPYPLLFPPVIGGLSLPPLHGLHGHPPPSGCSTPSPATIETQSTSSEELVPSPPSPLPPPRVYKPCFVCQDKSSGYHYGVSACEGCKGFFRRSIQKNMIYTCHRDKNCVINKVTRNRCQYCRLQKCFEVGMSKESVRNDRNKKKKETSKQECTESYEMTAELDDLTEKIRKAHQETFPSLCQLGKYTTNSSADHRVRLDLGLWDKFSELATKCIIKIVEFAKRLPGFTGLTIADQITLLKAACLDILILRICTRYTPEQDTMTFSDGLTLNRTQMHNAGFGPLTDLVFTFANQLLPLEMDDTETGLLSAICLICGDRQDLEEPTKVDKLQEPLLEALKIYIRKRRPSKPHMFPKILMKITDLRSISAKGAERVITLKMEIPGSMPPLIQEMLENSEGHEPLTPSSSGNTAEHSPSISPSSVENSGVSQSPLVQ
Assay: ATG_RARb_TRANS: Attagene TRANS-FACTORIAL HepG2 Assay for human Retinoic Acid Receptor beta (AID 2283004)
Conditions: not given
How it was run: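 Transient transfection of HepG2 with multiple reporter units → chemical dosing, 24 h → total RNA isolation → RT with oligo(dT) → reporter-specific PCR, 6-FAM primer extension, HpaI digest → capillary electrophoresis. Positive direction vs DMSO control.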

outcome, inactive:
C[N+](C)(C)CCCCCC[N+](C)(C)C
CCCCCCCC(=O)OCCCCCC
C=CC(C)C#N (configuration not stated)
CCN(CC)C(=O)N(CC)CC
CCOC(=O)CN
CCCCC1CCC(O)CC1 (configuration not stated)
CC1(C)C2=CCCC(C)(C)[C@]23CC[C@H]1C3
CC1=C(Br)C(=O)C(Br)=C/C1=C(/c1ccccc1S(=O)(=O)O)c1cc(Br)c(O)c(Br)c1C
CC1CCC(C(C)C)C(O)C1 (configuration not stated)
CCOc1ccc(N=Nc2ccc(C=Cc3ccc(N=Nc4ccc(OCC)cc4)cc3S(=O)(=O)O)c(S(=O)(=O)O)c2)cc1
COc1cc(C(C)C)ccc1C
CC(=O)c1c(C)c([N+](=O)[O-])c(C(C)(C)C)c([N+](=O)[O-])c1C

Target: Retinoic acid receptor alpha (Homo sapiens) (UniProt P10276)
Sequence (P10276 whole entry, looked up): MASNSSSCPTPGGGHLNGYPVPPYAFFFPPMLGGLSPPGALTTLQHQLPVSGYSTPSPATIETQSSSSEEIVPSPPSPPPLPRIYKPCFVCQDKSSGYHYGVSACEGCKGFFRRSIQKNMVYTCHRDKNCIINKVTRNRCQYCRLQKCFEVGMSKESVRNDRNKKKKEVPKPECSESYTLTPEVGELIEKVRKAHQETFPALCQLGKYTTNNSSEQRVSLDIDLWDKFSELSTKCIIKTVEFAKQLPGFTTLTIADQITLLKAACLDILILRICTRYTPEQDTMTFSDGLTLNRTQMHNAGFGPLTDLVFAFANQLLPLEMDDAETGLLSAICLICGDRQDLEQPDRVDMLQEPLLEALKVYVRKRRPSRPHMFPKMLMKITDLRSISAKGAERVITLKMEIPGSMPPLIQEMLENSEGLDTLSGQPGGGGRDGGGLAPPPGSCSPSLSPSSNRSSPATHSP
Assay: ATG_RARa_TRANS: Attagene TRANS-FACTORIAL HepG2 Assay for human Retinoic Acid Receptor alpha (RARa) (AID 2283005)
Conditions: not given
How it was run: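 Reporter transcripts, measured by RT-PCR with fluorescent labeling and capillary electrophoresis after 24 h dosing, reflect activity of an exogenous human RARa–GAL4 fusion in transiently transfected HepG2. Fitted for increase relative to DMSO.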

outcome, inactive:
CCCCCCCC(=O)OCCCCCC
C=CC(C)C#N (configuration not stated)
CCN(CC)C(=O)N(CC)CC
CCCCC1CCC(O)CC1 (configuration not stated)
CC1CCC(C(C)C)C(O)C1 (configuration not stated)
CS(=O)(=O)OCCCCOS(C)(=O)=O
COc1cc(C(C)C)ccc1C
CC(=O)c1c(C)c([N+](=O)[O-])c(C(C)(C)C)c([N+](=O)[O-])c1C

Target: Peroxisome proliferator-activated receptor gamma (Homo sapiens) (UniProt P37231)
Sequence (P37231 whole entry, looked up): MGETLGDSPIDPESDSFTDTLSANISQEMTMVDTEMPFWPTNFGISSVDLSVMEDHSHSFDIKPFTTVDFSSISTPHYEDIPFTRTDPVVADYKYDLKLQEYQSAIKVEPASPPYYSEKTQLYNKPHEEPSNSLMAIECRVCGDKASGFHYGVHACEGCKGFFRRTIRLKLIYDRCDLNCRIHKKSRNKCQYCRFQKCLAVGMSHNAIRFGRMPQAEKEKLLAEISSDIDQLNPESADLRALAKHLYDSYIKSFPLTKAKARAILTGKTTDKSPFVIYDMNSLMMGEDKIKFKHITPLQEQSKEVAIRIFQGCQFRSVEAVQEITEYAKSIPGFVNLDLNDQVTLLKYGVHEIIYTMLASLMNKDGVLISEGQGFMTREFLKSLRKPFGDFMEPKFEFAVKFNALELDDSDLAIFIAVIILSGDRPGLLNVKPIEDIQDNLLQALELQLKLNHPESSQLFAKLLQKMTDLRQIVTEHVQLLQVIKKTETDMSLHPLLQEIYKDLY
Assay: ATG_PPARg_TRANS: Attagene TRANS-FACTORIAL HepG2 Assay for human Peroxisome Proliferator-activated Receptor-gamma (PPARg) (AID 2283007)
Conditions: not given
How it was run: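 Read-out: reporter mRNA induction, detected by fluorescence after RT-PCR and capillary electrophoresis. Transiently transfected human HepG2 liver cells carrying a chimeric NR-Gal4 construct were dosed for 24 h; activity was fitted upward relative to DMSO.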

outcome, inactive:
C[N+](C)(C)CCCCCC[N+](C)(C)C
CCCCCCCC(=O)OCCCCCC
C#CC(C)(O)CC(C)C (configuration not stated)
C=CC(C)C#N (configuration not stated)
COC(=O)c1ccc(OC)cc1
CCOC(=O)CN
CC(=O)O[C@@H]1CC2CCC1(C)C2(C)C (some centres not stated)
O=C1OC[C@H](Cc2cccc(O)c2)[C@H]1Cc1cccc(O)c1
CCCCC1CCC(O)CC1 (configuration not stated)
CC1(C)C2=CCCC(C)(C)[C@]23CC[C@H]1C3
CCCCCCOC(=O)C(C)C
CC1=C(Br)C(=O)C(Br)=C/C1=C(/c1ccccc1S(=O)(=O)O)c1cc(Br)c(O)c(Br)c1C
CC1CCC(C(C)C)C(O)C1 (configuration not stated)
CS(=O)(=O)OCCCCOS(C)(=O)=O
CCOc1ccc(N=Nc2ccc(C=Cc3ccc(N=Nc4ccc(OCC)cc4)cc3S(=O)(=O)O)c(S(=O)(=O)O)c2)cc1
CC=Cc1ccc(OC)c(OC)c1
O=C(CS)OCCOC(=O)CS
CC(=O)c1c(C)c([N+](=O)[O-])c(C(C)(C)C)c([N+](=O)[O-])c1C
CC1(C)CCC[C@]2(C)[C@H]3CCO[C@]3(C)CC[C@@H]12
Clc1cc(Cl)c(-c2c(Cl)c(Cl)cc(Cl)c2Cl)cc1Cl

AC50, active:
BrCc1cccc(Oc2ccccc2)c1 44.8 µM
Nc1c(S(=O)(=O)O)cc(Br)c2c1C(=O)c1ccccc1C2=O 27.5 µM
CCCCCCCCCC(=O)OC 57.1 µM
OCc1cccc(Oc2ccccc2)c1 74.7 µM
CC=CC=CCOC(=O)C(C)C 11.1 µM
CCOC(=O)C(C#N)=C(c1ccccc1)c1ccccc1 7.45 µM
